The panel holds about 83,000 compounds, 20% with a hit somewhere; the sample as a whole holds those more often.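 96-well plates, one dose, 48 hours. Percent growth reported; active if below 10.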 Unmarked numbers belong to inactive results. The source made the active and inactive calls.
Tests used:
Test in all cases: NCI-60 one-dose screen, 48 h (100 = growth as untreated, 0 = no growth, -100 = all killed)
Conditions in all cases: 10 µM unless noted
[1] = test system: SR leukemia
[2] = test system: RPMI-8226 leukemia
[3] = test system: OVCAR-8 ovarian
[4] = test system: OVCAR-5 ovarian
[5] = test system: OVCAR-4 ovarian
[6] = test system: SK-OV-3 ovarian
[7] = test system: IGROV1 ovarian
[8] = test system: OVCAR-3 ovarian
[9] = test system: HS 578T breast
[10] = test system: NCI/ADR-RES ovarian

SMILES: COc1ccc(NC(=O)COCCOCCNC[C@@H]2C(=O)O[C@H]3[C@H]2CC/C(COC(=O)OC/C2=C/CC[C@@]4(C)O[C@H]4[C@H]4OC(=O)[C@@H](CN(C)C)[C@@H]4CC2)=C\CC[C@@]2(C)O[C@@H]32)c(O)c1C(N)=O
- growth [1]: 0.464% (active)
- growth [2]: 38.4%
- growth [3]: 32.4%
- growth [4]: 91%
- growth [5]: 31.3%
- growth [6]: 79.4%
- growth [7]: 26.6%
- growth [8]: 0.0325% (active)
- growth [9]: 79.2%
- growth [10]: 101%

SMILES: Nc1ncc(-c2ccc3ncnc(Nc4cncc(Cl)c4)c3c2)cn1
- growth [1]: 73.8%
- growth [2]: 50.1%
- growth [3]: 76.8%
- growth [4]: 52%
- growth [5]: 66.8%
- growth [6]: 46.5%
- growth [7]: 7.85% (active)
- growth [8]: 59.9%
- growth [9]: 61.6%
- growth [10]: 82.2%

SMILES: NCC(=O)NS(=O)(=O)OC[C@H]1O[C@@H](n2cnc3c(N)ncnc32)[C@H](O)[C@@H]1O
- growth [1]: 9.93% (active)
- growth [2]: 18%
- growth [3]: -11.9% (active)
- growth [4]: 0.292% (active)
- growth [5]: -22.1% (active)
- growth [6]: 6.28% (active)
- growth [7]: 11.7%
- growth [8]: 10%
- growth [9]: 16.1%
- growth [10]: 2.07% (active)

SMILES: Nc1nc(-c2cc3c(cc2Cl)NC(=O)/C3=C/c2ccccc2)cs1
- growth [1]: 14.2%
- growth [2]: 37.6%
- growth [3]: 46.6%
- growth [4]: 108%
- growth [5]: 69.6%
- growth [6]: 81.1%
- growth [7]: 35.4%
- growth [8]: 29.8%
- growth [9]: 58.7%
- growth [10]: 74.6%

SMILES: COc1ccc(-c2coc3c(CO)c(O)ccc3c2=O)cc1
- growth [1]: 25.5%
- growth [2]: 36.6%
- growth [3]: 73.6%
- growth [4]: 102%
- growth [5]: 75.6%
- growth [6]: 84.7%
- growth [7]: 61.2%
- growth [8]: 9.94% (active)
- growth [9]: 57.2%
- growth [10]: 86.3%

SMILES: Cc1cc(SCc2ccc(Cl)cc2Cl)nc(SCc2ccc(Cl)cc2Cl)n1
- growth [1]: 105%
- growth [2]: 103%
- growth [3]: 104%
- growth [4]: 97.8%
- growth [5]: 88.2%
- growth [6]: 116%
- growth [7]: 99.5%
- growth [8]: 102%
- growth [9]: 102%
- growth [10]: 99.4%

SMILES: Cc1ccc2oc(=O)cc(C3C(C#N)=C(N)Oc4c3ccc3ccccc43)c2c1 (stereo not given)
- growth [1]: 27.6%
- growth [2]: 70.2%
- growth [3]: 85.8%
- growth [4]: 99.3%
- growth [5]: 87.8%
- growth [6]: 88.1%
- growth [7]: 75.6%
- growth [8]: 75.6%
- growth [9]: 85.5%
- growth [10]: 62.9%

SMILES: Cc1ccc[n+](CC(=O)c2cccc3ccccc23)c1
- growth [1]: 112%
- growth [2]: 101%
- growth [3]: 114%
- growth [4]: 98.6%
- growth [5]: 103%
- growth [6]: 96.9%
- growth [7]: 96%
- growth [8]: 98.6%
- growth [9]: 106%
- growth [10]: 108%

SMILES: C=C1C(=O)O[C@H]2[C@H]1CC/C(COC(=O)n1ccnc1C)=C\CC[C@@]1(C)O[C@@H]21
- growth [1]: 86.6%
- growth [2]: 100%
- growth [3]: 91.4%
- growth [4]: 101%
- growth [5]: 99.3%
- growth [6]: 85.4%
- growth [7]: 97.7%
- growth [8]: 73.7%
- growth [9]: 98%
- growth [10]: 96.3%

SMILES: C/C(=N/O)c1ccc(NC(=O)Cn2nc(-c3ccc(Cl)cc3)nc2N)cc1
- growth [1]: 81.2%
- growth [2]: 93.4%
- growth [3]: 81.6%
- growth [4]: 108%
- growth [5]: 119%
- growth [6]: 72.6%
- growth [7]: 89.7%
- growth [8]: 104%
- growth [9]: 88.5%
- growth [10]: 99.6%

SMILES: CC(C)(C)OC(=O)N1CCN(CCn2cc(C(F)(F)F)c3c(Cl)ncnc32)CC1
- growth [1]: -17.8% (active)
- growth [2]: 86.3%
- growth [3]: -61.4% (active)
- growth [4]: 108%
- growth [5]: 103%
- growth [6]: 96.9%
- growth [7]: -69.5% (active)
- growth [8]: 85.2%
- growth [9]: 82.5%
- growth [10]: 104%

SMILES: COc1cc(C(=O)C[n+]2ccccc2)ccc1OC(C)=O
- growth [1]: 109%
- growth [2]: 97.9%
- growth [3]: 102%
- growth [4]: 105%
- growth [5]: 96.8%
- growth [6]: 97.5%
- growth [7]: 107%
- growth [8]: 106%
- growth [9]: 95.1%
- growth [10]: 111%

SMILES: O=[N+]([O-])c1ccc(NS(=O)(=O)c2ccccc2)c2ccccc12
- growth [1]: 51.6%
- growth [2]: 11.7%
- growth [3]: 63.1%
- growth [4]: 84.4%
- growth [5]: 40.6%
- growth [6]: 34.7%
- growth [7]: 30.2%
- growth [8]: 25.5%
- growth [9]: 48%
- growth [10]: 51%

SMILES: COc1ccc(/C=C/C(=O)c2ccc(NC(=O)CSc3nnc(-c4cc(OC)c(OC)c(OC)c4)o3)cc2)cc1
- growth [1]: -60.5% (active)
- growth [2]: -43.7% (active)
- growth [3]: -14.3% (active)
- growth [4]: 7.48% (active)
- growth [5]: -49.9% (active)
- growth [6]: 85.2%
- growth [7]: -39.2% (active)
- growth [8]: -93.8% (active)
- growth [9]: 45.3%
- growth [10]: 3.13% (active)
